Several values for one entry are separate records, joined by “and”; a condition that tells them apart may be missing. Identical values can stand only once. Records with an inconclusive call do not appear. Activity calls are given as the source filed them. Unless noted, calls come from the whole dose curve; as a rule, active = well fitted curve in the direction sought with a large enough effect; inconclusive = small, poorly fitted or top-dose-only effect, or another doubt; inactive = no such curve, though single readings can be large; an effect the other way counts as inactive or inconclusive.

Assay [1] has as its target D(1A) dopamine receptor (Homo sapiens) (UniProt P21728). Briefly: HTS Assay for Allosteric Agonists of the Human D1 Dopamine Receptor: Primary Screen for Potentiators (AID 488982). Note: 0% is about no effect. The method in brief: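 Tetracycline-induced HEK293 Trex D1 cells with forced coupling to calcium, loaded with no-wash calcium dye; kinetic fluorescence read 180 s after compound addition for agonism, then a further 180 s after an EC20 dopamine challenge for potentiation.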

The nature of assay [2]: Validation screen for small molecules that induce genotoxicity in human embryonic kidney (HEK293T) cells expressing luciferase-tagged ELG1 (AID 493106). Note: 0% is about no effect. The method in brief:
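ELG1-luciferase reporter readout (ONE-Glo, 30 min, room temperature) after 16 hr compound treatment at 37 °C of HEK293T cells at 2,000 per well. Rising luminescence flags genotoxic stress.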

Assay [3] concerns the target ATPase family AAA domain-containing protein 5 (Homo sapiens) (UniProt Q96QE3). Put plainly: Validation screen for small molecules that inhibit ELG1-dependent DNA repair in human embryonic kidney (HEK293T) cells expressing luciferase-tagged ELG1 (AID 493107).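 Note: series mostly up to about 46 µM; % is set by controls: 0 for no effect and ±100 for the full control effect; inhibitors lower the ELG1-luciferase luminescence signal; nearly all actives have a fitted effect of over 70% in size.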 An outline of the steps:
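Luciferase read-out, ONE-Glo, 30 min at room temperature, follows 16 h co-exposure at 37 C of compound and the DNA-damaging agent 5-fluorouridine. Cells: HEK293T with ELG1-luciferase fusion, 2,000 per well, DMSO as vehicle.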

The target in assay [4] is Thyrotropin-releasing hormone receptor (Homo sapiens) (UniProt P34981). Briefly: qHTS for Small Molecule Agonists and Allosteric Enhancers of Human TRH Receptor: Validation Screen for Agonists (AID 493127;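 active = calcium activation more than 3 SD above the typical response in the agonist read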;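 note: intracellular calcium rise by fluo-8 fluorescence before TRH EC20 addition; 0% is about no effect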). To be noted: TRH receptor agonist cell assay; at 2 µM; stronger effect = higher value. An outline of the steps:
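Compound-evoked intracellular calcium release in fluo-8-loaded TRHR cells, read kinetically on FDSS (Ex 480/Em 530, 1 s/cycle) after 23 nL pintool transfer. Agonist phase preceded 10 nM TRH EC20 addition.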
(In general: Quantitative high-throughput screening tests each substance at several concentrations.)

Assay [5] can be described thus: Nrf2 qHTS screen for inhibitors: Validation (AID 493153; active = well fitted inhibition curve with a large enough effect in the main read-out, with a control signal flat, not every such curve was filed as active). To be noted: viability change: measured here: cytotoxicity max response. The method in brief:
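Concentration-response on A549 ARE_Fluc reporter cells exposed 18-24 h at 37 C, 5% CO2. Cytotoxicity read first by CellTiter-Fluor fluorescence (Ex 405/Em 525), then Nrf2 inhibition by BugLite luminescence after 15 min.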

A short description of assay [6]: qHTS for Inhibitors of Cell Surface uPA Generation: Validation Assay (AID 493164).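 Note: RAW 264.7 macrophage cells exposed to compound for 18 h; 0% is about no effect.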 The method in brief:
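ATP-Lite luminescence read-out: ATP remains high when uPA activity-dependent LF translocation into the cytoplasm is blocked. RAW 264.7 cells, 18 h compound exposure at 37 C; 7-point titration, 2.45 nM to 38.3 uM final.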

Assay [7] has as its target Galactokinase (Homo sapiens) (UniProt P51570). Briefly: qHTS Validation Assay for Inhibitors of Human Galactokinase (GALK) (AID 493189). Note: 0% is about no effect. An outline of the steps:
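5 nM GALK / 100 uM galactose / 35 uM ATP, 20 mM HEPES pH8.0, 5 mM MgCl2, 60 mM NaCl, 1 mM DTT, 0.01% BSA (final). RT 1 h; Kinase-Glo Plus luminescence.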

Assay [8] deals with ATP-dependent 6-phosphofructokinase (Trypanosoma brucei brucei) (UniProt O15648). Put plainly: qHTS Assay to Find Inhibitors of T. brucei phosphofructokinase: hit validation (AID 492961).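 Note: luminescence reports ADP formed as PFK phosphorylates fructose-6-phosphate with ATP; series mostly up to about 51 µM; % is set by controls: 0 for no effect and ±100 for the full control effect.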 An outline of the steps:
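Compounds titrated; %activity normalized to 0x and 1x enzyme controls, curve-fitted. Readout: ADP-Glo luminescence after 45 min room-temperature reaction of 1.25 nM PFK, 0.1 mM ATP, 0.5 mM F6P, pH 8.0.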

Assay [9] has as its target D(1A) dopamine receptor (Homo sapiens) (UniProt P21728). Briefly: HTS Assay for Allosteric Agonists of the Human D1 Dopamine Receptor: Primary Screen for Antagonists (AID 488983).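 Note: calcium flux response to an EC80 dopamine challenge measured with no-wash dye; % is set by controls: 0 for no effect and ±100 for the full control effect; nearly all actives have a fitted effect of over 65% in size.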 The method in brief: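 Calcium-flux read-out in inducible HEK293 T-REx cells expressing D1, dye-loaded 30–90 min at room temperature. Kinetic reads: 180 s after compound (agonist phase), then 180 s after an EC80 dopamine challenge.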

Galactokinase (Homo sapiens), sequence (P51570 whole entry, looked up): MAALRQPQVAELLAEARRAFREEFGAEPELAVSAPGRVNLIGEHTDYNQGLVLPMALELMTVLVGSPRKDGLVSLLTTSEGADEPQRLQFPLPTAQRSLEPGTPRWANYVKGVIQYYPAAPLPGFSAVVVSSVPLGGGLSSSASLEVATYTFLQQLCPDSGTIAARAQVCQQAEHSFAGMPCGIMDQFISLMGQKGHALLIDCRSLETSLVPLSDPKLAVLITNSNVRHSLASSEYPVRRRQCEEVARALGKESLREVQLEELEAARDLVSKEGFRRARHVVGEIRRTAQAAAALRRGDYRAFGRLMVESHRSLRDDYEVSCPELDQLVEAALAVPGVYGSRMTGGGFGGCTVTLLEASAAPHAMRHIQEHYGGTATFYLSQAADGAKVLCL
Thyrotropin-releasing hormone receptor (Homo sapiens), sequence (P34981 whole entry, looked up): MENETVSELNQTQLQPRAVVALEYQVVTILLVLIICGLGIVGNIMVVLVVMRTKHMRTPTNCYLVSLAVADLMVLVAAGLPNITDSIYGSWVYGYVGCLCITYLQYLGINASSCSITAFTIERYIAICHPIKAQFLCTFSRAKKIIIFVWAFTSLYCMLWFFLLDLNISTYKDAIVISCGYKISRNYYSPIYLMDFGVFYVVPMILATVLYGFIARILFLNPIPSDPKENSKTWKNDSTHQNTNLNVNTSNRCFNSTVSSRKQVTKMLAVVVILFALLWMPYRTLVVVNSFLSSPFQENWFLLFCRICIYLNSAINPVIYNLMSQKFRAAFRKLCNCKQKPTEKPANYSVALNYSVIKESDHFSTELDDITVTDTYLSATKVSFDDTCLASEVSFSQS
D(1A) dopamine receptor (Homo sapiens), sequence (P21728 whole entry, looked up): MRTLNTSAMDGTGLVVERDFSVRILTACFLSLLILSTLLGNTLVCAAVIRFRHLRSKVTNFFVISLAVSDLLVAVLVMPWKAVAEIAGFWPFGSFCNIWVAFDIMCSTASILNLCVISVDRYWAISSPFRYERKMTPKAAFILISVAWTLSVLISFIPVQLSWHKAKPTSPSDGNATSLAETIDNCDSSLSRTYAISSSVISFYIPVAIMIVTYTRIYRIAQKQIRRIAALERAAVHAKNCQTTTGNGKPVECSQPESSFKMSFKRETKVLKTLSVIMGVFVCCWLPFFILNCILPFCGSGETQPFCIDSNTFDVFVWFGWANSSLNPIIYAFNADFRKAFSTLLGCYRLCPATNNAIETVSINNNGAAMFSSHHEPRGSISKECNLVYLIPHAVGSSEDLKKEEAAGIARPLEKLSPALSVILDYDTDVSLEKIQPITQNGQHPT
ATPase family AAA domain-containing protein 5 (Homo sapiens), sequence (Q96QE3 whole entry, looked up, the tested form may be a part): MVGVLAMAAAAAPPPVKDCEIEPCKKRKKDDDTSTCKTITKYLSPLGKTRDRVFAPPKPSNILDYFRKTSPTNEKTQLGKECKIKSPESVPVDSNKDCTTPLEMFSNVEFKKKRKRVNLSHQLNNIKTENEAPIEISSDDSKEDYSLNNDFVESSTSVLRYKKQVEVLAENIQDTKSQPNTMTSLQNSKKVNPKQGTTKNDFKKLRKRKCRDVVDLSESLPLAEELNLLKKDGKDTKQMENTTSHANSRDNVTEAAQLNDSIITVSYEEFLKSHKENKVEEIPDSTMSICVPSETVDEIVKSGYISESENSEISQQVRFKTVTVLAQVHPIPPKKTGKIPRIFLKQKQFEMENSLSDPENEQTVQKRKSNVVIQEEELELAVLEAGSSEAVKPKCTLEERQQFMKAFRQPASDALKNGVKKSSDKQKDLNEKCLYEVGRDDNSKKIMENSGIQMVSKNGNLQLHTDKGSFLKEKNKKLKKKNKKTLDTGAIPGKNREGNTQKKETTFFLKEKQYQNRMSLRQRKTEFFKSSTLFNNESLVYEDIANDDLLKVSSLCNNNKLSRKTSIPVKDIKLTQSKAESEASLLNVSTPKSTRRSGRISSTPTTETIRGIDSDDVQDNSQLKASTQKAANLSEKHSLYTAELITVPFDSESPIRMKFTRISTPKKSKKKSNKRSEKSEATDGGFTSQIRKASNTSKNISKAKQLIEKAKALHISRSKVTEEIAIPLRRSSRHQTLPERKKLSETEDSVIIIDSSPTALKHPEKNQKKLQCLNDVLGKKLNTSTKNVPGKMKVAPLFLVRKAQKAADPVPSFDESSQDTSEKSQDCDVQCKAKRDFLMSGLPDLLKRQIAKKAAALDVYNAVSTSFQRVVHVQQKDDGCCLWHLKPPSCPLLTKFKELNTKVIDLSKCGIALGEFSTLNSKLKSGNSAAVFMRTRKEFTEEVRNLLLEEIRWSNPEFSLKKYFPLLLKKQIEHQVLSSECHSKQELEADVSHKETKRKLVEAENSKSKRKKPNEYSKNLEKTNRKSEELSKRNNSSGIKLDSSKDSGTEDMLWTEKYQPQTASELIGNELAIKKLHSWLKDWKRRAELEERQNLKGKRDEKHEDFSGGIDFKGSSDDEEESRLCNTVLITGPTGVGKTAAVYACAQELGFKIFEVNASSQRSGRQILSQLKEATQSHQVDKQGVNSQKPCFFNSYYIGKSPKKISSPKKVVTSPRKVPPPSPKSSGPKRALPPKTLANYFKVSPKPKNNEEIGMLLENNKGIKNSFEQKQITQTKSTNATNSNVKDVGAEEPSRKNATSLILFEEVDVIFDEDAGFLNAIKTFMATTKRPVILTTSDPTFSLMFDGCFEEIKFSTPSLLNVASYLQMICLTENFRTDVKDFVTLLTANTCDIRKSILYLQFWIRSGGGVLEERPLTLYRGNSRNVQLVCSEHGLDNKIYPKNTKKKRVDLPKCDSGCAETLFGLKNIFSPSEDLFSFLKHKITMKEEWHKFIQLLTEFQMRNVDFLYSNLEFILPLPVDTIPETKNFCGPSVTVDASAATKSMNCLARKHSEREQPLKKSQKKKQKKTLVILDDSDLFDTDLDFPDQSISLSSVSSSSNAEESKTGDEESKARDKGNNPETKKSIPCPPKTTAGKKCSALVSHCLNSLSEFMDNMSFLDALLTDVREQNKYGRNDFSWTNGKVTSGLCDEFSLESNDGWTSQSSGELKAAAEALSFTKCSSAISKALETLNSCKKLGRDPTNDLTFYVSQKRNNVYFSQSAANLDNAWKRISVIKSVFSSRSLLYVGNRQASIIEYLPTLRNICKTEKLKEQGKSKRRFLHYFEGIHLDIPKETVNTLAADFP
ATP-dependent 6-phosphofructokinase (Trypanosoma brucei brucei), sequence (O15648 whole entry, looked up): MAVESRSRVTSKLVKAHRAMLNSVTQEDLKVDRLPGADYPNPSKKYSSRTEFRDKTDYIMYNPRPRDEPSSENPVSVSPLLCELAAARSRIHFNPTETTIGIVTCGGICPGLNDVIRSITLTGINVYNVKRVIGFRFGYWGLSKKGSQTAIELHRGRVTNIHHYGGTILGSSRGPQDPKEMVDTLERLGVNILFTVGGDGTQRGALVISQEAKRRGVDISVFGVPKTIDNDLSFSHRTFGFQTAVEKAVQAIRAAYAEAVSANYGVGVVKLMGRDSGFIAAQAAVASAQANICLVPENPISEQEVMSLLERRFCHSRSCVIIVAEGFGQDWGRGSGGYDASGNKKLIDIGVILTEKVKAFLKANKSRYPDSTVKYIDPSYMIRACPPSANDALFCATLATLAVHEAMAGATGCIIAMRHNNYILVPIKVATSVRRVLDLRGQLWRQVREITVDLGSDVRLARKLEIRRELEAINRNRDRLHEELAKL

`NC(CCP(=O)(O)O)C(=O)O` (centres undefined): the result in assay [1], in [2], in assay [5], in assay [6] and in assay [7] was inactive. Moreover, in [3], the Potency result is “inactive”. Moreover, the activation in [4] was -3% (inactive). For the same compound, the viability change in assay [5] is 2.18%.
As to `CCCCc1ccc(C(=O)O)nc1`, the outcome in assay [1], in assay [2], in [6] and in [7] was inactive. Moreover, the Potency result in assay [3] was “inactive”. Besides, in assay [4], the activation was 1.25% (inactive).
Regarding `NC(CP(=O)(O)O)C(=O)O` (centres undefined), the outcome in assay [1], in [2], in [5], in [6] and in [7] was inactive. In assay [3], the Potency entry is “inactive”. The activation in assay [4] is -3.19% (inactive). For the same compound, the viability change in [5] was -2.21%.
Turning to `O=C(Cc1ccc(Cl)c(Cl)c1)N1CCCCC1CN1CCCC1` (centres undefined), the result in [1], in [2], in assay [6] and in [7] was inactive. In assay [3], the Potency result was “inactive”. For the same compound, the activation in assay [4] is 1.12% (inactive).
Take `CC(C)NC(C)Cc1ccc(I)cc1` (centres undefined): the result in assay [1], in assay [2], in assay [5], in assay [6] and in assay [7] was inactive. Besides, the Potency entry in assay [8] and in assay [3] was “inactive” throughout. The activation in assay [4] is 2.38% (inactive). In addition, the viability change in assay [5] turned out to be 2.82%.
Consider `NCc1cc(=O)[nH]o1`, for which the result in assay [1], in assay [2], in [6] and in assay [7] was inactive. In assay [3], the Potency result was “inactive”. For the same compound, in [4], the activation was -4.19% (inactive).
With `CNCCc1c[nH]c2ccc(O)cc12`, the result in assay [1], in assay [2], in assay [5], in [6] and in [7] was inactive. Moreover, the Potency result in assay [3] is “inactive”. Also, in assay [4], the activation is 1.06% (inactive). Moreover, the viability change in [5] came to 1.11%.
As to `CCCN1CCO[C@@H]2c3cc(O)ccc3OC[C@H]21`, the result in assay [1], in [2], in assay [5], in [6] and in assay [7] was inactive. Besides, the Potency entry in assay [3] is “inactive”. Besides, the activation in assay [4] was 1.06% (inactive) and 0% (inactive). Besides, in [5], the viability change is -0.639% and -4.02%.
Consider `COc1cc(C(O)CN)ccc1O` (centres undefined), for which the result in assay [1], in assay [2], in assay [5], in assay [6] and in assay [7] was inactive. Besides, in [3], the Potency entry was “inactive”. For the same compound, the activation in [4] was 0.375% (inactive). For the same compound, the viability change in [5] was -5.73%.
For the compound `S=C(NC1CCCCC1)N1CCC(c2cnc[nH]2)CC1`, the result in assay [1], in [2], in assay [6] and in assay [7] was inactive. The Potency result in assay [3] is “inactive”. In addition, the activation in [4] is 0.5% (inactive).
Regarding `C=CCN1CC[C@]23CCCCC2[C@H]1Cc1ccc(O)cc13` (some centres undefined), the result in [1], in assay [2], in [6] and in assay [7] was inactive. Also, the Potency result in assay [9], in assay [8] and in assay [3] was “inactive” in each case. For the same compound, the activation in [4] is 2% (inactive).
Consider `C[C@]12N[C@H](Cc3ccccc31)c1ccccc12`, for which the outcome in [1], in assay [2], in [5], in [6] and in [7] was inactive. The Potency result in assay [3] was “inactive”. Also, the viability change in [5] amounted to 0.285%.
On to `O=C(N[C@H]1CN2CCC1CC2)c1ccc(Cl)cc1`, for which the outcome in [1], in assay [2], in [5] and in assay [6] was inactive. The Potency entry in assay [3] is “inactive”. Also, the viability change in assay [5] is -3.51%.
For `C[C@@H]1O[C@H](C[N+](C)(C)C)C[C@H]1O`, the outcome in [1], in assay [6] and in assay [7] was inactive. Further, the Potency result in assay [3] is “inactive”. Further, in assay [4], the activation is 20.8% (inactive).

For the origin of these results see PubChem BioAssay (NCATS).
